FUS yeast rescue: suppressors of FUS proteinopathy in yeast. AID 1347120. Potency, µM (doses to about 76.6 µM), most hits filed as activators. 0.24% of 390,000 active. S. cerevisiae FUS-expressing, growth rescue, OD600, 24 h;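 further: plate controls were DMSO vehicle for no effect and reference control for full effect; nearly all actives have a fitted effect of over 55% in size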
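Yeast FUS proteinopathy model; galactose-induced FUS (2%), starting OD 0.005. Cpds in dilution series, 24hr, 30C, 99% humidity. Abs 600 nm growth. Pos ctrl CP55940 (top 92uM final); neg ctrl DMSO.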
Abeta rescue: A-beta toxicity reversal in yeast | yeast expressing A-beta42, growth rescue, OD600, 48 h; response scale: 0% DMSO, 100% iron-clioquinol control | Potency, µM (series often up to 46.1 µM), hits mostly activators | 0.063% of 410,000 active; further: nearly all actives have a fitted effect of over 55% in size
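Yeast A-beta toxicity model in growth medium with pinned compounds, 48 h at 30 C; growth read as absorbance at 600 nm. Normalized to FeCl3/clioquinol equimolar mix (positive) and DMSO (negative).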
TDP-43 yeast inh: TDP-43 toxicity inhibition in yeast; TDP-43 expressing yeast growth rescue, BacTiter-Glo, 24 h; Potency, µM (titrated, usually from 46.1 µM), without a hit: top-dose growth rescue (activation), usual class: activators; 1.8% of 410,000 active; AID 652104; further: % of control where 0% means no effect; nearly all actives have a fitted effect of over 50% in size
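Readout is BacTiter-Glo luminescence of cell growth, so inhibitors register as activators. TDP-43-expressing yeast at OD600=0.02 in galactose medium, after raffinose pregrowth to mid-log, were incubated with compound for 24 hr at 30 deg C.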
Mito fusion yeast: inhibitors of mitochondrial division or activators of mitochondrial fusion | 0.23% of 320,000 active | S. cerevisiae fusion-defective mutant growth rescue, CellTiterGlo 48 h | Potency, µM (titrated, usually from 46.1 µM), for the others: top-dose growth rescue (activation), usual class: activators; further: % of control where 0% means no effect; nearly all actives have a fitted effect of over 45% in size
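Temperature-sensitive fusion-defective S. cerevisiae (e.g. fzo1-1, mgm1-5) were grown with compound in YPEG medium (3% ethanol, 3% glycerol) for 48 hours at 37C. Growth rescue was measured as viability by CellTiterGlo luminescence after 10 minutes at ambient.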
aSyn rescue: inhibitors of alpha-synuclein toxicity in yeast. Yeast expressing alpha-synuclein, growth rescue, BacTiter-Glo, 24 h. Potency, µM (doses to about 46.1 µM), for inactives: at the top dose growth rescue (activation), most hits filed as activators. 0.14% of 370,000 active. AID 652106; further: % of control where 0% means no effect; nearly all actives have a fitted effect of over 65% in size
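Rescue of yeast growth: cells expressing toxic alpha-synuclein, induced in galactose at OD600 0.02, incubated with compound 24 h at 30 C. ATP luminescence quantified growth; inhibitors of toxicity appear as activators.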
Active calls of the source: *; i = inactive; ? = inconclusive; nt = not tested or not shown; ! = a repeat was not active. This is a sample that favours compounds with a hit; in the whole collection about 2.2% have one here. The call rests on the fitted dose curve; in most records, active means well fitted curve in the direction sought with a large enough effect; inconclusive means small, poorly fitted or top-dose-only effect, or another doubt; inactive means no such curve, though single readings can be large; an effect the other way counts as inactive or inconclusive. Potency means the concentration at half of the fitted maximal effect.

SMILES	FUS yeast rescue	Abeta rescue	TDP-43 yeast inh	Mito fusion yeast	aSyn rescue
O=C(COc1ccccc1)Nc1nnc(-c2ccc(Cl)s2)o1	i	?	8.91µM*	1.1%	17.8µM*
S=C(NCCc1ccccc1)Nc1ccccc1Cl	i	i	7.1%	2.7%	-15.7%
CCOC(=O)c1c(C)oc2c1C(=O)c1ccccc1C2=O	i	i	3.16µM*	-4.3%	-3.8%
COc1ccc(N2C(=O)C(CC(=O)Nc3ccc(F)cc3)N(Cc3ccc4c(c3)OCO4)C2=O)cc1 (stereo not drawn)	i	i	-2.2%	nt	nt
Cc1ccc(-n2c(SCC(=O)Nc3ccc(OCc4ccccc4)cc3)nnc2-c2ccccc2)cc1	i	nt	nt	nt	nt
N#CCC(=O)Nc1nc(-c2ccc3c(c2)OCCO3)cs1	i	i	-1.2%	3.3%	10.3%
CCCOc1cc(N(CC)CC)ccc1/C=C(/C#N)c1nc2ccc(C)cc2[nH]1	nt	i	?	2.7%	-29.9%
O=C(NNc1ccccc1F)c1cccs1	nt	nt	nt	nt	4.4%
C=C(C)c1cccc(C(C)(C)NC(=O)Nc2cc(C)ccn2)c1	nt	i	2.9%	-2.7%	5.2%
CCOc1ccc(OCC)c(NS(=O)(=O)c2ccc3c(c2)CCCN3C(C)=O)c1	i	i	27.0%	nt	nt
O=[N+]([O-])c1cccc(N/N=C/c2cccc(O)c2O)c1	i	i	12.6µM*	2.7%	15.6%
Cc1ccc(-c2csc(C(O)c3ccccc3)n2)cc1C (stereo not drawn)	i	i	25.1µM*	nt	?
COc1ccc(CCNC(=O)C(=O)NCC(c2ccco2)S(=O)(=O)c2ccc(C)cc2)cc1 (stereo not drawn)	i	i	-10.5%	nt	nt
Cc1[nH]c2ccccc2c1C(=O)CCl	i	i	15.8µM*	-18.5%	1.7%
O=C(c1cc([N+](=O)[O-])ccc1Cl)N1CCN(c2ccccc2)CC1	i	i	7.94µM*	5.1%	4.9%
COc1cc(C=CC(=O)c2ccccc2)cc(OC)c1OC	i	i	14.1µM*	nt	?
O=C(Cn1cnc([N+](=O)[O-])c1)c1ccc(Cl)cc1	i	i	15.8µM*	19.6%	0.3%
CCOc1ccccc1C(=O)N1CCC(Oc2cccnc2)CC1	i	nt	nt	nt	nt
CC(=O)c1cccc(Nc2nc(-c3sc(C)nc3C)cs2)c1	i	i	11.2µM*	6.4%	-5.6%
CCOc1ccc(C(C(=O)NC2CCCC2)N(CCCO)C(=O)c2ccc(-c3ccccc3)[nH]2)cc1 (stereo not drawn)	35.5µM*	i	-13.1%	-0.8%	0.3%
CCOc1ccccc1NS(=O)(=O)c1ccc(Br)s1	i	i	-17.9%	0.4%	14.1µM*
Cc1cccc(NC(=O)Cn2c(=O)n(CCCCCC(=O)NCc3ccc4c(c3)OCO4)c(=O)c3sccc32)c1	i	i	6.6%	nt	nt
CC1(C(=O)N2CCN(c3ccccc3)CC2)CC1(Cl)Cl (stereo not drawn)	i	i	nt	2.2%	3.4%
O=C(c1ccco1)N1CCN(c2ccc([N+](=O)[O-])cc2Cl)CC1	i	i	14.1µM*	-3.3%	1.9%
Cc1ccc(SCC(=O)NNC(=O)c2ccccc2)c(C)c1	i	i	4.5%	-10.8%	4.8%
SMILES	FUS yeast rescue	Abeta rescue	TDP-43 yeast inh	Mito fusion yeast	aSyn rescue
O=C(c1cc([N+](=O)[O-])ccc1N1CCOCC1)N1CCN(c2ccccc2)CC1	nt	nt	nt	-0.9%	nt
Cc1ccc(S(=O)(=O)N(C(=O)c2ccncc2)c2ccc3oc4c(c3c2)CCCC4)cc1[N+](=O)[O-]	i	i	?	17.8µM*	5.4%
CCc1nc2ccc(C(=O)Nc3cc(-c4ccccc4)ccc3OC)cn2c1N(CC)Cc1cccc(Br)c1	?	i	15.8µM*	nt	-0.2%
Cc1ccc(-n2nc(CO)c(C(=O)NCCCCc3ccccc3)n2)cc1	i	i	6.8%	nt	nt
CSc1ccc(CCNC(=O)C(C)n2nc(C)c3sc4ccccc4c3c2=O)cc1 (stereo not drawn)	i	i	18.2%	nt	nt
Cc1cc(C(=O)CSc2ccc3c(c2)OCCO3)c(C)n1C1CC1	i	i	20µM*	10.2%	15.6%
Cc1ccc(C)n1NC(=O)c1ccc(O)cc1	i	i	-14.9%	0.9%	6.4%
O=C(c1ccc(Cl)c(Cl)c1)N1CCC(=O)N(C(COCc2cccc(Cl)c2)Cc2ccccc2)CC1 (stereo not drawn)	?	i	1.2%	35.5µM*	?
Clc1cccc(Nc2nc(-c3ccncc3)cs2)c1	i	i	12.6µM*	0.5%	2.6%
O=C(C[n+]1cccc2cc(Cl)ccc21)c1ccc2c(c1)CCCC2	nt	nt	nt	nt	1.4%
CCCCCCN1C[C@H](n2cc(COC(=O)c3ccccc3)nn2)[C@@H](O)C[C@@H]1c1ccc(C)cc1	?	i	35.5µM*	nt	-14.3%
O=c1[nH]c2ccccc2c2nc3ccccn3c12	i	i	22.4µM*	3.9%	?
CN(C)C(=O)c1cccc(-c2cnc3c(NC=O)cc(-c4cccc(C(F)(F)F)c4)cn23)c1	28.2µM*	i	0.0%	nt	-1.8%
COc1ccc(Cl)cc1NC(=O)COC(=O)C1CC1	i	?	24.5%	9.4%	-0.6%
O=C(Nc1ccc2c(c1)C(=O)N(c1ccccc1)C2=O)C1CCCO1 (stereo not drawn)	i	i	12.6µM*	-5.4%	-8.4%
NS(=O)(=O)c1cccc(C(=O)NC2CCSc3ccccc32)c1 (stereo not drawn)	i	i	-12.0%	12.2%	0.5%
Cc1ccc(C2CC(c3cccs3)=NN2C(=O)c2ccc(Br)o2)cc1 (stereo not drawn)	i	i	-28.7%	2.82µM*	-0.6%
COC(=O)CCn1nnc(-c2ccc(C)cc2)n1	i	i	-0.5%	-0.8%	15.8%
O=C1NCc2c1c1c3ccccc3[nH]c1c1[nH]c3ccccc3c21	nt	nt	nt	nt	4.7%
Cc1ccc(-c2cc(C(=O)N3CCN(c4ccccc4O)CC3)c3ccccc3n2)cc1	i	i	21.0%	18.8%	-4.5%
CCCOc1ccc(CNC(=O)c2cc3ccccn3n2)cc1	i	i	18.6%	nt	nt
C#CCn1c(/C=C/c2ccc(Cl)cc2)nc2ccccc21	i	i	35.5µM*	nt	nt
CC1CCN(CC2CCN(C(=O)Nc3ccc(Br)cc3F)CC2)CC1	i	i	-3.6%	nt	nt
C/C=C/C1=CC(=O)C[C@H](c2ccc(Cl)cc2)C1	i	i	12.6µM*	6.2%	3.7%
CCN(CC)C(=O)CC[C@H]1CC[C@]2(CCCN(S(=O)(=O)C3CCCCC3)C2)O1	i	nt	nt	nt	nt
SMILES	FUS yeast rescue	Abeta rescue	TDP-43 yeast inh	Mito fusion yeast	aSyn rescue
CCCCNC(=O)C[C@@H]1C[C@@]2(C(=O)OC)CCCCC=C2N(CCc2ccc(OC)c(OC)c2)C1=O	i	i	-11.8%	nt	-2.5%
Cc1cc(C)c(S(=O)(=O)NCC(c2ccco2)S(=O)(=O)c2ccccc2)c(C)c1 (stereo not drawn)	i	i	-4.4%	nt	nt
COc1ccc(CNC(=O)CCC(=O)N2CC3CCCN3c3ccccc32)cc1 (stereo not drawn)	i	i	30.0%	nt	nt
Cc1ccc(SCC(=O)NC(=O)c2ccccc2Br)c(C)c1	nt	i	12.6µM*	nt	15.1%
CC[C@@]12C(=O)N(c3cccc(F)c3)C(=O)N1[C@H](c1cccc(C)c1)[C@@H]1C(=O)N(Cc3ccccc3)C(=O)[C@@H]12	31.6µM*	i	-1.2%	2.1%	1.7%
CC(CCc1ccccc1)NC(=O)c1nnc(Cc2ccc(Cl)cc2)o1 (stereo not drawn)	i	i	22.4µM*	24.1%	27.0%
